Bioassay records: PubChem BioAssay, several laboratories
Only some compounds are listed: those with a hit (about 2.1% of all), similar ones and a draw of the others.
COUP-TFII inh = inhibitors of human COUP-TFII (NR2F2); inhibition, % at 8.6 µM; 370,000 tested, 0.7% active; AID 686940; HEK293T NGFI-A luciferase reporter, luminescence;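 active means inhibition above a per-plate cutoff, mean inhibition of test wells between control levels plus 3 SD, cut at about 38% in these data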;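 further: cells cotransfected with COUP-TFII expression vector driving the NGFI-A reporter; 0% = median of COUP-TF2 test wells and 100% = reporter-only cells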
Target sequence (P24468 whole entry, looked up): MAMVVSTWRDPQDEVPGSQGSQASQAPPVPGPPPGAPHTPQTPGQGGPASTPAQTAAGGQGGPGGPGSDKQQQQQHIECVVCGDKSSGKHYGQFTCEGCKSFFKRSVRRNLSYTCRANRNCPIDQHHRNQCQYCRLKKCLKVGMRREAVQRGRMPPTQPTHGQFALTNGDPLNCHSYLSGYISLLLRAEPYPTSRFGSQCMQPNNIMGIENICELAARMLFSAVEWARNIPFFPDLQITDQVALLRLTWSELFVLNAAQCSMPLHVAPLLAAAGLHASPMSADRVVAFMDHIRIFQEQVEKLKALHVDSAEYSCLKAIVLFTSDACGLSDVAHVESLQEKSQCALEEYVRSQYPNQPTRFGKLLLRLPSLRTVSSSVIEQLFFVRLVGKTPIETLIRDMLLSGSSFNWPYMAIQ
Gli-Sufu antag = Gli-Sufu pathway antagonism | Sufu-KO-LIGHT fibroblasts, Gli luciferase reporter luminescence | inhibition, % at 5 µM | 340,000 tested, 0.74% active;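 active means inhibition above about 55%, limit read from the data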;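 further: 0% = DMSO-treated cells and 100% = wells with medium but no cells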
aDG glyco act = increases alpha dystroglycan glycosylation; Pro5-aDG cells, alpha-DG glycosylation AlphaScreen (IIH6); 0% Pro5, 100% B10-LARGE cell signal; activation, % at 10 µM; 360,000 tested, 0.22% active; AID 624168;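 active means activation of at least 8% versus controls, or a plate z-score of at least 8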;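 further: Pro5 are CHO cells carrying HIG-tagged alpha-DG that lacks glycosylation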
GalR3 antagonist = blocks the human galanin receptor 3; HEK293 GalR3-CNG cAMP membrane potential fluorescence; galR3 body fused to GalR1 C-terminus; 360,000 tested, 0.44% active; inhibition, % at 3 µM;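 active means inhibition above the screen-wide average plus 3 SD, cut at about 13% in these data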;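 further: forskolin and galanin both at EC90 stimulate the cells; cAMP rise reported by CNG channel membrane potential dye signal; 0% = forskolin plus galanin with DMSO and 100% = forskolin alone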
HIV Env fusion = inhibitors of HIV Env-mediated cell fusion; HeLa-JRFL Env/CEM21 cell fusion, luciferase; inhibition, % at 12.3 µM; 360,000 tested, 1.1% active;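 active means mean replicate inhibition score of at least 50 and every replicate individually at or above 50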;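 further: 0% = plate neutral controls and 100% = maraviroc near 300 nM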
Numbers without * were called inactive; · = not tested or not shown; [ ] = dose if it differs, or a comment.

SMILES	COUP-TFII inh	Gli-Sufu antag	aDG glyco act	GalR3 antagonist	HIV Env fusion
CO[C@@H]1CN(C)C(=O)c2ccc(NC(=O)C3CC3)cc2OC[C@H](C)N(Cc2ccncc2)C[C@@H]1C	·	·	·	·	12[16.7 µM]
O=C(NCC[C@H]1CC[C@@H](NC(=O)c2cccnc2)[C@H](CO)O1)Nc1ccc(Cl)cc1	·	·	·	·	-11[16.7 µM]
CC1CCN(C(c2ccc(N(C)C)cc2)c2nnnn2Cc2ccc(F)cc2)CC1 (stereo not given)	6	-15	0	-1	·
Cc1cccc(C)c1NC(=O)C1C(c2ccccc2)=Nc2ccccc2N1C(=O)c1cnccn1 (stereo not given)	-20	·	0	-5	64*
COc1ccc(C=C(C(=O)c2ccccc2)C(=O)c2ccccc2)cc1	-26	·	0	-6	-196
CCCCc1c(-c2ccccc2OC)ncn1CCc1ccccc1	10	·	1	-11	13
O=C1C=C(NCc2ccc(Cl)c(Cl)c2)CC1	-7	0	1	-4	·
COCCNC(=O)CSc1nc2ccccc2c(=O)n1CCC(=O)NCCc1ccc(OC)c(OC)c1	4	0	0	12	-10
Cc1c(CCOC(=O)C23CC4CC(CC(C)(C4)C2)C3)sc[n+]1CC(=O)c1ccccc1	-11	26	0	-4	82*
C[C@H](NC(=O)c1ncn2c1c(=O)[nH]c1ccccc12)c1ccccc1	8	·	0	-5	11
Cc1ccc(S(=O)(=O)N[C@@H]2C=C[C@H](CC(=O)N3CCC(Cc4ccccc4)CC3)O[C@@H]2CO)cc1	·	·	·	·	5[16.7 µM]
COc1cccc(S(=O)(=O)N(C)C[C@H]2Oc3cc(C#CCC(C)C)ccc3S(=O)(=O)N([C@H](C)CO)C[C@H]2C)c1	·	·	·	·	73*[16.7 µM]
CCC(=O)Nc1ccc2c(c1)C(=O)N(C)[C@@H]1CC[C@@H](CC(=O)NCC3CCCCC3)O[C@H]1CO2	·	·	·	·	-10[16.7 µM]
O=C(CNc1ccc(F)cc1)c1ccccc1	-3	-12	0	-7	106*
COC(=O)C(C)Sc1nc2c(c(=O)[nH]c(=O)n2C)n1CCCc1ccccc1 (stereo not given)	-10	4	1	53*	·
COc1cccc(CN2CC(C(=O)N(C)Cc3ccc(C)cc3)CCC2=O)c1 (stereo not given)	-18	1	0	-10	58*
Cc1cccc(C)c1OCC(O)Cn1c2ccccc2c2ccccc21 (stereo not given)	6	7	2	2	57*
O=C(Nc1ccccc1)c1nc[nH]c1C(=O)NCCCCCCNC(=O)c1[nH]cnc1C(=O)Nc1ccccc1	-1	4	0	-2	57*
C[C@H](CO)N1C[C@H](C)[C@@H](CN(C)C(=O)Nc2cccc3ccccc23)Oc2ccc(NC(=O)Nc3ccc(C(F)(F)F)cc3)cc2C1=O	·	·	·	·	3[16.7 µM]
O=P(OC1CCCCC1)(OC1CCCCC1)C(O)c1ccc(Cl)cc1Cl (stereo not given)	6	6	0	-6	61*
O=C(NCC[C@@H]1CC[C@H](NC(=O)C2CC2)[C@@H](CO)O1)c1cnccn1	·	·	·	·	-16[16.7 µM]
COC(=O)c1ccc(OC)c(CSc2nnc(COc3ccc(Cl)cc3)o2)c1	-6	5	2	-8	60*
CCN(CC)c1ccc(NC(=O)CCCCCN2C(=O)c3ccccc3C2=O)cc1	33	0	0	-5	11
CCN(CC)CCNc1ccc(CO)c2sc3ccccc3c(=O)c12	-27	4	0	·	-30
O=C(CNC(=O)c1cccc(-n2cccc2)c1)Nc1ccccc1Br	0	·	0	-6	70*
SMILES	COUP-TFII inh	Gli-Sufu antag	aDG glyco act	GalR3 antagonist	HIV Env fusion
O=C(Cc1c(Cl)cccc1Cl)Nc1ccncc1Cl	6	8	1	-4	61*
COc1cc(OC)cc(C(=O)NCC(=O)N2CCN(c3ccc(O)cc3)CC2)c1	1	58*	0	-3	-7
C[C@H]1CCCCO[C@H](CN(C)C(=O)NC2CCCCC2)[C@@H](C)CN([C@@H](C)CO)C(=O)c2cc(NS(=O)(=O)c3ccc(Cl)cc3)ccc2O1	·	·	·	·	1[16.7 µM]
CC(C)C[C@@H](COCc1cccc(Cl)c1)N1CCN(C(=O)c2cccc(C(F)(F)F)c2)CCC1=O	5	·	0	-5	58*
CCOC(=O)c1ccc(N=Nc2c(C)[nH]n(-c3ccccc3)c2=O)cc1	12	11	0	-10	-7
COc1ccc(N2C(=O)N3[C@H](c4ccc(Cl)cc4)[C@@H]4C(=O)N(C5CCCCC5)C(=O)[C@@H]4[C@]3(Cc3ccc(Cl)cc3)C2=O)cc1	2	-18	0	-8	88*
CCCCOCCCNC(=O)C[C@H]1C[C@@]2(C(=O)OC)C(=C[C@H](C(C)(C)C)O[C@@H]2C)N(CCC2=CCCCC2)C1=O	6	·	·	-1	66*
C[C@H](CO)N1C[C@H](C)[C@@H](CN(C)C(=O)Nc2ccc(F)cc2)OCc2ccccc2-c2c(n(C)c3ccccc23)C1=O	·	·	·	·	58*[16.7 µM]
CO[C@@H]1CN(C)C(=O)c2ccc(NS(C)(=O)=O)cc2OC[C@H](C)N(CC2CCOCC2)C[C@H]1C	·	·	·	·	22[16.7 µM]
CC1=CC(=O)C(C(C)C)=C/C1=N/OC(=O)c1cccc([N+](=O)[O-])c1	17	4	0	-11	·
O=C(/C=C/c1ccccc1)NC(NC(=S)Nc1cccc(Cl)c1)C(Cl)(Cl)Cl (stereo not given)	-6	2	2	-2	63*
COc1cccc(OC)c1C(=O)Nc1cccc(S(=O)(=O)Nc2ccccc2Cl)c1	13	-2	0	-6	·
COCCN=c1scc(C)n1/N=C/C1CC2C=CC1C2 (stereo not given)	4	-14	0	-6	63*
CCC(=O)Nc1ccc2c(c1)C(=O)N(C)[C@H]1CC[C@@H](CC(=O)NCC3CC3)O[C@H]1CO2	·	·	·	·	2[16.7 µM]
C[C@H](CO)N1C[C@H](C)[C@@H](CN(C)Cc2ccc(C(F)(F)F)cc2)Oc2ccc(NC(=O)Nc3ccc(C(F)(F)F)cc3)cc2CC1=O	·	·	·	·	58*[16.7 µM]
COc1ccc(S(=O)(=O)Nc2cc(SCC(=O)O)c(O)c3ccccc23)cc1	-11	23	5.0*	-9	-15
C[C@H]1CN([C@@H](C)CO)C(=O)c2cc(NC(=O)Cn3cnnn3)ccc2O[C@H]1CN(C)Cc1ccc(Cl)c(Cl)c1	·	·	·	·	-8[16.7 µM]
C[C@@H]1CN([C@@H](C)CO)S(=O)(=O)c2ccc(C#C[C@@H](C)O)cc2O[C@H]1CN(C)C(=O)C1CCCCC1	·	·	·	·	-8[16.7 µM]
Cc1ccc(C(=O)OCC(=O)NCc2ccco2)cc1	-18	11	0	2	-46
CCOc1ccc(OCC)c(NC(=O)CN2CCN(c3cccc(C)c3)CC2)c1	7	3	0	-5	·
COc1ccc(Cn2nnnc2C(c2cc3cccc(C)c3[nH]c2=O)N2CCOCC2)cc1 (stereo not given)	2	1	0	-3	86*
CN(C)NC(=S)Nc1ccc2nc(-c3ccccn3)c(-c3ccccn3)nc2c1	-9	-24	0	-5	-26
O=C(COC(=O)[C@H](Cc1ccccc1)NC(=O)c1ccco1)Nc1ccccc1	11	-1	0	5	·
C/C=C/c1ccc2c(c1)O[C@H](CN(C)S(=O)(=O)c1ccc(C)cc1)[C@H](C)CN([C@H](C)CO)S2(=O)=O	·	·	·	·	36[16.7 µM]
